Results as given in article PMC5540273 (PLoS ONE, 2017).

Experiments:
Details in all cases: concentration: 1 μM, replicates: in singlicate; n = 1
PAK6 = system: PAK6
PAK7 = system: PAK7
PCTK1 = system: T1, PCTK1
T1 construct: gene CDK16

PCTK2 = system: T2, PCTK2
T2 construct: gene CDK17

PCTK3 = system: T3, PCTK3
T3 construct: gene CDK18

PDGFRA = system: PDGFRA
PDGFRB = system: PDGFRB
PDPK1 = system: PDPK1
PFTAIRE2 = system: PFTAIRE2
PFTK1 = system: T4, PFTK1
T4 construct: gene CDK14

PHKG1 = system: PHKG1
PHKG2 = system: PHKG2
PIK3C2B = system: PIK3C2B
PIK3C2G = system: PIK3C2G
PIK3CA = system: PIK3CA
PIK3CB = system: PIK3CB
PIK3CD = system: PIK3CD
PIK3CG = system: PIK3CG
PIK4CB = system: T5, PIK4CB
T5 construct: gene PI4KB

PIKFYVE = system: PIKFYVE
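Note: KINOMEscan kinase panel screen.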

Row | SMILES | %Inh (PAK6) [%] | %Inh (PAK7) [%] | %Inh (PCTK1) [%] | %Inh (PCTK2) [%] | %Inh (PCTK3) [%] | %Inh (PDGFRA) [%] | %Inh (PDGFRB) [%] | %Inh (PDPK1) [%] | %Inh (PFTAIRE2) [%] | %Inh (PFTK1) [%] | %Inh (PHKG1) [%] | %Inh (PHKG2) [%] | %Inh (PIK3C2B) [%] | %Inh (PIK3C2G) [%] | %Inh (PIK3CA) [%] | %Inh (PIK3CB) [%] | %Inh (PIK3CD) [%] | %Inh (PIK3CG) [%] | %Inh (PIK4CB) [%] | %Inh (PIKFYVE) [%]
1 | Cl.O=C(Nc1cccc(-c2nn3ncccc3c2-c2ccnc(Nc3cccnc3)n2)c1)c1c(F)cccc1F [GSK312879] | 0 | 10 | 1 | 0 | 0 | 0 | 77 | 28 | 22 | 9 | 8 | 18 | 0 | 0 | 0 | 0 | 0 | 0 | 11 | 52
2 | Cc1ccc(-c2cc(-c3c[nH]nc3-c3ccccn3)ccn2)cc1 [GW684088] | 9 | 19 | 0 | 19 | 40 | 7 | 22 | 0 | 0 | 32 | 0 | 27 | 0 | 1 | 2 | 8 | 1 | 4 | 2 | 30
3 | COc1cccc(NC(=O)NC2CCN(c3ccnc(Nc4ccc(F)cc4)n3)C2)c1 (centres unmarked) [GSK1379721] | 0 | 10 | 1 | 14 | 19 | 9 | 42 | 0 | 28 | 0 | 0 | 0 | 11 | 0 | 3 | 0 | 0 | 13 | 0 | 31
4 | O=C(Nc1n[nH]c2cc(-c3cccc(F)c3F)ccc12)C1CC1 [SB-733894] | 0 | 1 | 0 | 8 | 5 | 23 | 51 | 19 | 0 | 0 | 3 | 25 | 17 | 15 | 0 | 0 | 0 | 19 | 8 | 100
5 | COC(=O)c1c(-c2ccccc2)c2cc(C(=O)O)ccc2c(=O)n1Cc1ccccc1 | 16 | 0 | 8 | 0 | 0 | 65 | 99.4 | 14 | 0 | 0 | 0 | 24 | 3 | 0 | 0 | 13 | 0 | 7 | 0 | 2
6 | Cc1cccc(-c2nc(C)cc(Nc3ccncc3)n2)n1 [GSK257997] | 0 | 0 | 9 | 0 | 15 | 0 | 11 | 0 | 14 | 24 | 0 | 7 | 0 | 0 | 3 | 0 | 0 | 5 | 0 | 27
7 | Cn1cncc1-c1ccc2ncnc(Nc3ccc(OCc4ccccc4)cc3)c2c1 [GW320571] | 0 | 0 | 0 | 0 | 7 | 0 | 9 | 9 | 20 | 0 | 5 | 1 | 61 | 57 | 0 | 0 | 7 | 6 | 0 | 0
8 | COc1cc(Nc2nccc(N3CCC(NC(=O)Nc4cc(C)ccc4C)C3)n2)cc(OC)c1OC (centres unmarked) [GSK1379762] | 0 | 0 | 9 | 24 | 33 | 8 | 42 | 11 | 24 | 21 | 3 | 0 | 0 | 0 | 0 | 0 | 39 | 0 | 15 | 0
9 | COc1ccc(Nc2nccc(-c3cccc(NC(=O)c4cc5cc(F)ccc5[nH]4)c3)n2)cc1 [GSK1229782] | 11 | 51 | 1 | 18 | 7 | 33 | 61 | 21 | 30 | 24 | 19 | 0 | 0 | 0 | 0 | 0 | 0 | 2 | 0 | 6
10 | Cc1cc(N2Cc3ccccc3C2)nc(Nc2ccc(S(=O)(=O)N3CCOCC3)cc2)n1.Cl [GSK1669917] | 0 | 0 | 0 | 0 | 0 | 0 | 2 | 0 | 0 | 23 | 14 | 0 | 0 | 0 | 0 | 0 | 0 | 48 | 100 | 0
11 | Cc1ccc(C(=O)Nc2ccc(Nc3ccnc4cc(-c5ccccn5)ccc34)cc2O)cc1.Cl [GW440146] | 8 | 0 | 0 | 0 | 24 | 54 | 86 | 0 | 26 | 18 | 0 | 0 | 0 | 0 | 0 | 0 | 100 | 0 | 0 | 4
12 | CCCc1ccc(S(=O)(=O)NC2CCN(c3ccnc(Nc4ccc(F)cc4)n3)C2)cc1 (centres unmarked) [GSK1379715] | 0 | 0 | 0 | 0 | 19 | 0 | 16 | 82 | 0 | 1 | 0 | 0 | 0 | 0 | 0 | 0 | 34 | 0 | 0 | 0
13 | Nc1ncnc2[nH]c(-c3ccccc3)nc12 [AH5015] | 0 | 0 | 3 | 0 | 0 | 9 | 42 | 21 | 6 | 11 | 0 | 0 | 0 | 0 | 0 | 0 | 0 | 0 | 37 | 8
14 | Cn1ccc2ncnc(Oc3cccc(C(=O)Nc4ccccc4)c3)c21 | 0 | 0 | 0 | 2 | 0 | 12 | 39 | 0 | 0 | 7 | 0 | 0 | 0 | 0 | 0 | 15 | 27 | 0 | 2 | 10
15 | Cl.c1ccc(-c2n[nH]cc2-c2ccnc(-c3ccc(CN4CCOCC4)cc3)c2)nc1 [GW776245] | 14 | 0 | 0 | 11 | 6 | 0 | 0 | 21 | 19 | 0 | 0 | 14 | 16 | 0 | 0 | 0 | 0 | 33 | 0 | 0
16 | COc1cc2ncn(-c3cc(OCC4CCCO4)c(C(N)=O)s3)c2cc1OC (centres unmarked) [GSK204607] | 0 | 12 | 0 | 0 | 0 | 0 | 32 | 0 | 1 | 24 | 0 | 3 | 0 | 0 | 0 | 0 | 0 | 19 | 0 | 0
17 | CN(C)CCN(C)C(=O)c1cc(-c2ccncc2)c(-c2ccc(Cl)c(O)c2)o1.Cl.Cl [SB-710397] | 0 | 0 | 4 | 0 | 0 | 0 | 22 | 0 | 0 | 0 | 0 | 0 | 0 | 0 | 0 | 18 | 40 | 0 | 7 | 47
18 | Cc1cc(NCC(c2ccccc2)c2ccccc2)nc(NCc2ccc(C(F)(F)F)cc2)n1 [GW497681] | 0 | 0 | 0 | 13 | 35 | 0 | 21 | 0 | 13 | 18 | 0 | 0 | 0 | 0 | 0 | 0 | 0 | 0 | 0 | 0
19 | COc1ccccc1-c1ccc2c(NC(=O)C3CC3)n[nH]c2n1 [SB-711239] | 54 | 4 | 1 | 0 | 27 | 0 | 0 | 13 | 9 | 2 | 1 | 0 | 0 | 45 | 0 | 25 | 23 | 0 | 0 | 17
